Records with an inconclusive call do not appear. Calls of active or inactive are those of the source. Rule for the calls: active = hit-call score of the fitted dose curve at least 0.9, where 1 is the maximum; inconclusive = response in the unintended direction; inactive = score below 0.9.

Chain of human Phosphodiesterase 4A1 (PDE4A1), PDE4A (gene 5141) (P27815 whole entry, looked up): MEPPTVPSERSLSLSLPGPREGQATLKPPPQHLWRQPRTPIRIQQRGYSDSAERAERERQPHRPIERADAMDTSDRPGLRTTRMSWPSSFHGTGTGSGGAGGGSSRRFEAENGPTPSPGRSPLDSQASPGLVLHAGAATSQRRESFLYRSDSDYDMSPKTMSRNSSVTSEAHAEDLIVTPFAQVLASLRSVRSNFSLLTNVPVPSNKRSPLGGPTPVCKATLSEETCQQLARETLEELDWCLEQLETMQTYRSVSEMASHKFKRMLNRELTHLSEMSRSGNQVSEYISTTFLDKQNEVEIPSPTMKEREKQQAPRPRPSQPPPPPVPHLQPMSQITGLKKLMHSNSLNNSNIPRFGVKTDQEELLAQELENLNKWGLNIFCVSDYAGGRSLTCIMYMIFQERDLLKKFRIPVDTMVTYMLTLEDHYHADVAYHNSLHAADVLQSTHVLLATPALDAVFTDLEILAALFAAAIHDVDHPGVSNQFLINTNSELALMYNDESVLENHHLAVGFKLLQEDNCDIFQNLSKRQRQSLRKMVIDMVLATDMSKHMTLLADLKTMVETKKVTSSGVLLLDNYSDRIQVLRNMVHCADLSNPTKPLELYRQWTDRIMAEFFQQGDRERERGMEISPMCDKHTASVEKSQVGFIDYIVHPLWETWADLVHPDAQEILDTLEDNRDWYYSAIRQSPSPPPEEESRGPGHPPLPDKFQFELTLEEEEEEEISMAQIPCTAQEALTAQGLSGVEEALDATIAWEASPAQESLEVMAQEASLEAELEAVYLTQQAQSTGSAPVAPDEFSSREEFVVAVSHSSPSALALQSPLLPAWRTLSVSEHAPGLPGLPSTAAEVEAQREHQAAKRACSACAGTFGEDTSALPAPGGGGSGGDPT

The target of the experiment is human Phosphodiesterase 4A1 (PDE4A1), PDE4A (gene 5141) (UniProt P27815). The experiment in a line: NVS_ENZ_hPDE4A1: NovaScreen (NVS) Enzymatic Assay for human Phosphodiesterase 4A1 (PDE4A1) (AID 2283191). Here is the method:
NVS_ENZ_hPDE4A1 is a biochemical, single-readout assay that uses extracted gene-proteins in a cell-free assay. Measurements were taken 1 hour after chemical dosing in a 384-well plate.NVS_ENZ_hPDE4A1 is one of one assay component(s) measured or calculated from the NVS_ENZ_hPDE4A1 assay. It is designed to make measurements of enzyme activity, a form of enzyme reporter, as detected with fluorescence intensity signals by Fluorescence and electrophoretic mobility shift technology.Data from the assay component NVS_ENZ_hPDE4A1 was analyzed into 1 assay endpoint. This assay endpoint, NVS_ENZ_hPDE4A1, was analyzed in the positive analysis fitting direction relative to DMSO as the negative control and baseline of activity. Using a type of enzyme reporter, loss-of-signal activity can be used to understand changes in the enzymatic activity as they relate to the gene PDE4A. Furthermore, this assay endpoint can be referred to as a primary readout, because this assay has produced multiple assay endpoints where this one serves a enzymatic activity function. To generalize the intended target to other relatable targets, this assay endpoint is annotated to the esterase intended target family, where the subfamily is phosphodiesterase.
Binding assays used specific radioligands (tritiated, iodinated) with non-radioactive competitive displacement ligands in agonist or antagonist protocols (as indicated) and various reference compounds and inhibitors to titrate specific binding to receptors and transporters. Most enzyme assays (CYPs, kinases, phosphatases, proteases, HDACs) used recombinant protein and specific substrates (fluorescence mostly, some colorimetric and radioactive) and inhibitors, followed by a biochemical separation of substrate and product. All assays for the biochemical HTS were initially run in duplicate at a single concentration (10 uM for CYP450 assays and 25 uM for all others). Assay-chemical combinations meeting a pre-defined threshold (e.g., 30% inhibition and other criteria defined below) were then run in singleton concentration-response format with maximum concentration of 20 uM for CYPs and 50 uM for all others. Each assay was run with positive and negative controls, and concurrent controls on every plate. The follow-up (secondary) screen tested active chemical-pairs in concentration series, as well as a few additional assays not tested in the primary screen, some selected negative inactives, and several cases re-run in the concentration series for confirmatory purposes.
For the molecule `C=CCCCCCCCCC(=O)O`, the molecule was classed as inactive.
Same read-out and setting: then `O=C(O)CC(O)C(=O)O` (stereo not given), with “inactive”.
By AC50 is commonly meant the concentration giving half of the maximal activity seen. Regarding `Cn1c(=O)c2c(ncn2C)n(C)c1=O`, the half-maximal activity concentration (AC50) is 25000 nM (active).
Turning to `CCCCCCc1ccc(O)cc1O`, the concentration at half-maximal activity (AC50) is 39200 nM (active).
Regarding `O=C(O)c1cccc(Oc2ccccc2)c1`, the result was inactive.
Turning to `Cn1c(=O)cc(Oc2ccc(F)cc2F)c2cnc(NCC(C)(C)O)nc21`, the AC50 was 914 nM (active).
With `O=C(O)c1cccc(N(Cc2cccnc2)c2ccc(OC(F)F)c(OC(F)F)c2)c1`, the AC50 was 4.37 nM (active).
For the molecule `CNS(=O)(=O)c1cc(C(=O)N2CCC(CCN3C4CCC3CC(n3c(C)nc5ccccc53)C4)(c3cccc(F)c3)CC2)c(Cl)cc1F` (stereo not given), the molecule was called inactive.
For `COc1ccc(-n2nc(C(F)F)cc2-c2ccc(S(C)=O)cc2)cc1` (stereo not given), the AC50 was 2.29 nM (active).
With `COC(=O)CC(=O)OC`, the outcome was inactive.
Regarding `CC[C@H]1CC[C@H](NCc2cc3c(cc2OC)[C@H]2C[C@H]2C(=O)N3C)[C@H](c2ccccc2)N1`, the molecule was called inactive.
The same measure, in the same setting: then `Cc1ccc(N)cc1O`, with “inactive”; and `CC1(C)C(=O)N(Br)C(=O)N1Br`, with “inactive”.
As to `COc1cccc(-c2ccc(/C=C\CN3CCCCCC3)cc2Cl)c1`, the result was inactive.
The same measure, in the same setting: then `O=C(O)c1cc(N=Nc2ccc(S(=O)(=O)Nc3ccccn3)cc2)ccc1O`, with “inactive”.

The values are drawn from PubChem BioAssay (EPA / NIEHS).
